Test systems include HCT-15 colon; HT29 colon; SNB-75 CNS; SNB-19 CNS; U251 CNS; PC-3 prostate; SK-MEL-5 melanoma; UACC-62 melanoma; LOX IMVI melanoma; SK-MEL-28 melanoma; SK-MEL-2 melanoma; EKVX NSCLC; SN12C renal; UO-31 renal; TK-10 renal; ACHN renal; A498 renal; CCRF-CEM leukemia; MOLT-4 leukemia; SR leukemia.
Assay in all cases: NCI-60 one-dose screen, 48 h (100 = growth as untreated, 0 = no growth, -100 = all killed)
Conditions in all cases: 10 µM unless noted

Compounds without any hit were thinned out: in the full panel of roughly 83,000, 20% have a hit.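 Treatment: one concentration, 48 hours, 96-well format. Scoring: percent growth, with anything below 10 considered active.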 A number with no mark means an inactive call. The source made the active and inactive calls.

For `CCOC(=O)c1c(C)nc2c(c1N)/C(=C/c1ccccn1)C(=O)N2Cc1ccccc1`, the growth in the assay with HCT-15 colon is -58.9% (active); in the assay with HT29 colon, -18.6% (active); with SNB-75 CNS it was 68.6%; in the assay with SNB-19 CNS it was 0.719% (active); in the assay on U251 CNS it was -87.4% (active); with PC-3 prostate, 2.04% (active). The growth in the assay with SK-MEL-5 melanoma was 41.2%; in the assay with UACC-62 melanoma it was 4.68% (active); in the assay on LOX IMVI melanoma, -88.4% (active); with SK-MEL-28 melanoma it was -2.42% (active); with SK-MEL-2 melanoma, -26.1% (active); with EKVX NSCLC, 24.8%. Moreover, the growth was 8.15% (active) with SN12C renal; -65.6% (active) with UO-31 renal; 2.08% (active) in the assay on TK-10 renal; 0.89% (active) in the assay with ACHN renal; 54.6% in the assay on A498 renal; 2.47% (active) with CCRF-CEM leukemia. Further, the growth was -12.8% (active) with MOLT-4 leukemia and -11.8% (active) in the assay with SR leukemia.
As to `Cc1cc(C)c2nc(Nc3nc(C)c(C)c(=O)[nH]3)nc(C)c2c1`, the growth with HCT-15 colon was 7.23% (active); with HT29 colon it was 9.28% (active); in the assay on SNB-75 CNS, 51.3%; in the assay on SNB-19 CNS, 22%; in the assay on U251 CNS, 16.7%; in the assay on PC-3 prostate, 20.9%. The growth in the assay with SK-MEL-5 melanoma was 2.14% (active); with UACC-62 melanoma, -37.7% (active); in the assay on LOX IMVI melanoma it was 6.29% (active); in the assay on SK-MEL-28 melanoma, 3.48% (active); in the assay with SK-MEL-2 melanoma it was -25.6% (active); in the assay on EKVX NSCLC, 12.4%. Further, the growth with SN12C renal is 20%; in the assay with UO-31 renal, 11.1%; with TK-10 renal it was 17%; with ACHN renal it was 23.5%; in the assay on A498 renal, -9.66% (active); in the assay on CCRF-CEM leukemia it was 7.98% (active). Also, the figures for the growth in the assay on MOLT-4 leukemia and in the assay with SR leukemia were 4.84% (active) and -9.54% (active), respectively.
As for `C=C(C)[C@@H]1CC[C@]2(C(=O)O)CC[C@]3(C)[C@H](CC[C@@H]4[C@@]5(C)C[C@@H](CC#Cc6ccccc6)C(=O)C(C)(C)[C@@H]5CC[C@]43C)[C@@H]12`, the growth in the assay on HCT-15 colon is 18.8%; with HT29 colon, 23.9%; in the assay on SNB-75 CNS it was 65.1%; in the assay with SNB-19 CNS it was 46.3%; in the assay with U251 CNS it was 27.8%; in the assay on PC-3 prostate it was 35.3%. Also, the growth was 32% in the assay with SK-MEL-5 melanoma; 42.4% with UACC-62 melanoma; 45.1% with LOX IMVI melanoma; 45.1% in the assay on SK-MEL-28 melanoma; 61.1% with SK-MEL-2 melanoma; 28.6% with EKVX NSCLC. The growth in the assay with SN12C renal is 43.7%; in the assay on UO-31 renal, 28.9%; in the assay with TK-10 renal, 33.3%; in the assay with ACHN renal, 23.8%; with A498 renal, 32.9%; in the assay with CCRF-CEM leukemia, 24.9%. Further, the growth was 22.3% in the assay on MOLT-4 leukemia and 38% in the assay with SR leukemia.
For `N#Cc1c(-c2ccc(F)cc2)nc(N/N=C/c2cccc(O)c2)nc1N1CCOCC1`, the growth was 69.5% with HCT-15 colon; 79.8% in the assay with HT29 colon; 73.9% in the assay on SNB-75 CNS; 96.1% in the assay with SNB-19 CNS; 73.5% in the assay on U251 CNS; 72.7% with PC-3 prostate. For the same compound, the growth is 90% with SK-MEL-5 melanoma; 87.7% with UACC-62 melanoma; 85.2% in the assay with LOX IMVI melanoma; 99% in the assay with SK-MEL-28 melanoma; 85.9% in the assay with SK-MEL-2 melanoma; 86.9% with EKVX NSCLC. In addition, the growth in the assay on SN12C renal was 96.7%; in the assay with UO-31 renal, 45.3%; in the assay with TK-10 renal, 63.3%; in the assay with ACHN renal, 66.9%; with A498 renal, 78.7%; in the assay with CCRF-CEM leukemia, 56.4%. Besides, the growth is 40% in the assay on MOLT-4 leukemia and 2.93% (active) with SR leukemia.
`O=C(Nc1cc(Br)ccn1)c1cc2cc(Nc3nc(-c4ccccc4)nc4ccccc34)ccc2oc1=O`: the growth with HCT-15 colon was 107%; with HT29 colon it was 104%; in the assay with SNB-75 CNS, 92.3%; with SNB-19 CNS it was 107%; in the assay with U251 CNS it was 107%; in the assay on PC-3 prostate, 93.6%. Further, the growth in the assay on SK-MEL-5 melanoma is 101%; in the assay on UACC-62 melanoma it was 103%; with LOX IMVI melanoma, 83.8%; with SK-MEL-28 melanoma, 114%; with SK-MEL-2 melanoma, 90.8%; with EKVX NSCLC, 109%. The growth in the assay on SN12C renal is 110%; with UO-31 renal, 75.4%; in the assay on TK-10 renal, 106%; in the assay with ACHN renal, 103%; in the assay with A498 renal, 112%; in the assay with CCRF-CEM leukemia, 107%. Also, the growth is 100% in the assay with MOLT-4 leukemia and 82.2% with SR leukemia.
For the compound `CN(C)CCCn1c2c(c3cc(-c4ccco4)ccc3c1=O)C(=O)c1ccccc1-2`, the growth with HCT-15 colon is 54.4%; in the assay on HT29 colon, 21%; with SNB-75 CNS it was 62.4%; in the assay on SNB-19 CNS, 69.2%; in the assay with U251 CNS, 80.4%; in the assay with PC-3 prostate it was 60%. For the same compound, the growth in the assay on SK-MEL-5 melanoma was 78.3%; in the assay on UACC-62 melanoma, 50.9%; in the assay with LOX IMVI melanoma, 60.9%; with SK-MEL-28 melanoma it was 103%; with SK-MEL-2 melanoma, 117%; in the assay on EKVX NSCLC it was 81.4%. The growth in the assay on SN12C renal is 51.9%; with UO-31 renal, 51.6%; in the assay with TK-10 renal it was 66.3%; in the assay with ACHN renal it was 48.5%; in the assay with A498 renal it was 93.7%; in the assay with CCRF-CEM leukemia it was 36.2%. Further, the growth with MOLT-4 leukemia was 10.9%; with SR leukemia, -40.2% (active).
Take `COc1ccc(-c2nnc(N3CCN(C(=O)CN4CCN(c5ccc(OC)cc5)CC4)CC3)nc2-c2ccc(OC)cc2)cc1`: the growth in the assay on HCT-15 colon is -40.9% (active); with HT29 colon, 4.12% (active); with SNB-75 CNS it was 65.7%; with SNB-19 CNS it was 96.1%; in the assay with U251 CNS, 4.4% (active); with PC-3 prostate it was -96.4% (active). Further, the growth in the assay on SK-MEL-5 melanoma was -50.2% (active); with UACC-62 melanoma, -48.2% (active); in the assay with LOX IMVI melanoma, -63.3% (active); in the assay on SK-MEL-28 melanoma, -84.1% (active); in the assay on SK-MEL-2 melanoma, -63.6% (active); in the assay with EKVX NSCLC, 41.5%. The growth is -72.7% (active) in the assay with SN12C renal; -64.4% (active) with UO-31 renal; 28.6% in the assay on TK-10 renal; 54.6% with ACHN renal; 98.1% in the assay on A498 renal; -50.7% (active) in the assay on CCRF-CEM leukemia. Also, the growth in the assay with MOLT-4 leukemia and in the assay with SR leukemia was -54.2% (active) each time.

The values are drawn from PubChem BioAssay (NCI).
